Results as given in PubChem BioAssay (Tox21).
Values joined by “and” are separate entries in the source; they are usually repeats but may differ in a detail not shown here. Equal entries are not always repeated. Inconclusive results are not listed. Where a call stands in place of a potency, no number is given. Some structures have more than one record in an assay (separate samples or runs), and their calls can disagree. Active and inactive are the calls of the source. Unless noted, calls come from the whole dose curve.

How the values were obtained:
[1] = Nuclear factor erythroid 2-related factor 2/antioxidant responsive element (Nrf2/ARE) small molecule agonists: qHTS cell viability counter screen in human keratinocytes (AID 1919968; active = well fitted curve in the direction sought with a large enough effect in the repeat runs; an effect the other way counts as inactive or inconclusive; note: nearly all actives have a fitted effect of over 55% in size; note: potency is the fitted concentration of half-maximal effect)
Summary of the method: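 Cytotoxicity was multiplexed with the Nrf2/ARE luciferase assay in the same wells. Stably transfected HaCaT keratinocytes were treated with test compounds for 23 h at 37 C. Cell viability was then measured by CellTiter-Fluor fluorescence.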

[2] = target: Gonadotropin-releasing hormone receptor (Homo sapiens) (UniProt P30968); assay: Human gonadotropin-releasing hormone receptor (GnRHR) small molecule agonists, calcium flux assay in GnRHR-HEK293 cells (AID 1920063); note: nearly all actives have a fitted effect of over 35% in size
Summary of the method: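 Agonist activity was measured as intracellular calcium flux in HEK293 cells engineered to stably express human GnRHR. After dye loading for 1 hour at 37 C, compounds in DMSO were added and fluorescence was followed for 3 minutes.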

[3] = target: KiSS-1 receptor (Homo sapiens) (UniProt Q969F8); assay: Human kisspeptin (KISS1R) small molecule agonists, calcium flux assay in KISS1R-HEK293 cells (AID 1920064; active = well fitted curve in the direction sought with a large enough effect in the repeat runs; an effect the other way counts as inactive or inconclusive)
Summary of the method: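 Agonist activity is monitored as intracellular calcium rise in engineered HEK293 cells carrying human KISS1R. Cells are dye-loaded for 1 h at 37 C before compound addition, and fluorescence is recorded for 3 min.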

[4] = G protein-coupled receptor (GPCR) small molecule agonists, calcium flux assay: HEK293 wild type cell line counter screen (AID 1920065)
Summary of the method: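 Seed cells, incubate 18 h (37 C, 5% CO2); add calcium dye, 1 h at 37 C; pin-transfer compounds, ATP control or DMSO; read fluorescence 480/540 nm each second for 3 min.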

[5] = p53 small molecule agonists, cell-based qHTS assay with human liver microsomes (AID 1963577);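 note: p53 response element beta-lactamase reporter cells with liver microsomes plus NADPH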
Summary of the method: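 HLM-supplemented p53RE-bla reporter assay: 16 h compound exposure at 37 C, microsomes and NADPH each 0.5 mg/mL final, read by fluorescence intensity.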

[6] = p53 small molecule agonists, cell-based qHTS assay with rat liver microsomes (AID 1963578)
Summary of the method: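 Quantitative HTS of the Tox21 10K library: p53RE-bla cells, rat liver microsomes plus NADPH at 0.5 mg/mL final each, 16 h at 37 C, beta-lactamase fluorescence detection.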

[7] = p53 small molecule agonists, cell-based qHTS assay with human liver microsomes: qHTS cell viability counter screen (AID 1963579); note: nearly all actives have a fitted effect of over 45% in size
Summary of the method: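 Viability of p53RE-bla cells is measured as CellTiter-Glo luminescence following a 16 h, 37 C incubation with compound, liver microsomes from human donors and NADPH.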

[8] = p53 small molecule agonists, cell-based qHTS assay with rat liver microsomes: qHTS cell viability counter screen (AID 1963580); note: nearly all actives have a fitted effect of over 45% in size; note: potency is the fitted concentration of half-maximal effect
Summary of the method: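 Cytotoxicity counter screen: intracellular ATP read by CellTiter-Glo luminescence in the p53 reporter wells. HCT-116 p53RE-bla cells were treated for 16 h at 37 C alongside rat liver microsomes and NADPH, each 0.5 mg/mL final.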

[9] = p53 small molecule agonists, cell-based qHTS assay: qHTS cell viability counter screen (AID 1963581); note: nearly all actives have a fitted effect of over 45% in size; note: potency is the fitted concentration of half-maximal effect
Summary of the method: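 Viability was counter-screened in parallel with the p53 agonist reporter by measuring intracellular ATP luminescence in the same HCT-116 p53RE-bla wells after 16 h compound treatment at 37 C.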

[10] = cAMP Responsive Elements (CRE) small molecule agonists, cell-based qHTS assay (AID 1963590)
Summary of the method: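 Cells carrying a CRE-driven beta-lactamase reporter (HEK 293T) are seeded, incubated overnight (18 h), and treated with test compounds for 3 h at 37 C; reporter activity is then detected with a FRET substrate after 2 h at room temperature.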

[11] = cAMP Responsive Elements (CRE) small molecule antagonists, cell-based qHTS assay (AID 1963591; active = well fitted inhibition curve with a large enough effect in the signal ratio in the repeat runs, not every such curve was filed as active; the % refers to the signal ratio)
Summary of the method: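 Cells (CRE-bla HEK 293T, DMEM with 10% dialyzed FBS and 25 mM HEPES) are seeded and incubated 18 h. Compounds are added with NKH477 agonist at 0.25 uM final for 3 h, then FRET substrate for 2 h.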

[12] = target: D(2) dopamine receptor (Homo sapiens) (UniProt P14416); assay: Dopamine D2 receptor (DRD2) small molecule agonists, cell-based qHTS assay (AID 1963594); note: nearly all actives have a fitted effect of over 35% in size
Summary of the method: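 cAMP accumulation in DRD2-HEK293 cells measured by HTRF after 1 h detection; compounds added 10 min before NKH477 (200nM […]) forskolin-analogue stimulation, 30 min at room temperature, with Ro20-1724 present at 0.1 mM final.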

[13] = target: D(2) dopamine receptor (Homo sapiens) (UniProt P14416); assay: Dopamine D2 receptor (DRD2) small molecule antagonists, cell-based qHTS assay (AID 1963595; active = well fitted inhibition curve with a large enough effect in the signal ratio in the repeat runs, with a control signal flat; the % refers to the signal ratio; note: potency is the fitted concentration of half-maximal effect)
Summary of the method: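 Stable D2 receptor HEK293 line, 24 h after seeding. Compound preincubated 10 min, then quinpirole (12 nM) with forskolin analogue NKH477 (200 nM), 30 min, room temperature. Detection by time-resolved FRET of cAMP.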

[14] = target: 5-hydroxytryptamine receptor 2A (Homo sapiens) (UniProt P28223); assay: 5-hydroxytryptamine receptor 2A (HTR2A) small molecule antagonists, cell-based qHTS assay (AID 1963586); note: nearly all actives have a fitted effect of over 45% in size
Summary of the method: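 CHO cells stably expressing human HTR2A were plated for 18 h at 37 C, then loaded with calcium dye for 1 h. Compounds were preincubated 5 min at room temperature before DOI (4 nM solution) was added. Kinetic fluorescence was read for 3 min.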

[15] = target: 5-hydroxytryptamine receptor 2A (Homo sapiens) (UniProt P28223); assay: 5-hydroxytryptamine receptor 2A (HTR2A) small molecule agonists, cell-based qHTS assay (AID 1963587); note: nearly all actives have a fitted effect of over 30% in size
Summary of the method: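 Kinetic calcium-flux fluorescence (2 min, 1 sec intervals) after compound addition in agonist mode. HTR2A-CHO cells were cultured 18 h, then dye-loaded 1 h at 37 C.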

[16] = target: Muscarinic acetylcholine receptor M1 (Homo sapiens) (UniProt P11229); assay: Cholinergic receptor muscarinic 1 (CHRM1) small molecule antagonists, cell-based qHTS assay (AID 1963588); note: nearly all actives have a fitted effect of over 40% in size
Summary of the method: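 Compounds were tested at 15 concentrations in three independent runs. Dye-loaded CHRM1-CHO cells were exposed 5 min at room temperature before stimulation by acetylcholine added at 50nM. Intracellular calcium was read kinetically on FDSS for 3 min.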

[17] = target: Muscarinic acetylcholine receptor M1 (Homo sapiens) (UniProt P11229); assay: Cholinergic receptor muscarinic 1 (CHRM1) small molecule agonists, cell-based qHTS assay (AID 1963589); note: nearly all actives have a fitted effect of over 35% in size
Summary of the method: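 Cells were plated and incubated 18 h at 37 C/5% CO2, loaded with calcium dye for 1 h at 37 C, then treated with compounds in DMSO. Fluorescence was recorded kinetically at 1 sec intervals.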

[18] = target: Beta-2 adrenergic receptor (Homo sapiens) (UniProt P07550); assay: Adrenergic beta2 receptor (ADRB2) small molecule antagonists, cell-based qHTS assay (AID 1963592); note: series mostly up to about 92 µM; nearly all actives have a fitted effect of over 50% in size
Summary of the method: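 Assay format: CHO-ADRB2 cells, 18-20hr seeding at 37C/5% CO2, then compound plus 1nM isoproterenol agonist mix for 0.5hr RT. Homogeneous time-resolved fluorescence cAMP detection after 1hr, expressed as 665/615 nm ratio.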

[19] = p53 small molecule agonists, cell-based qHTS assay (AID 1963582; active = well fitted activation curve with a large enough effect in the signal ratio in the repeat runs, not every such curve was filed as active; the % refers to the signal ratio)
Summary of the method: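 Cells carrying a p53-responsive bla reporter are treated with test compounds for 16 h at 37 C; beta-lactamase activity is then detected with LiveBLAzer B/G FRET substrate after 2 h at room temperature.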

[20] = target: Beta-2 adrenergic receptor (Homo sapiens) (UniProt P07550); assay: Adrenergic beta2 receptor (ADRB2) small molecule agonists, cell-based qHTS assay (AID 1963593);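 note: CHO cells stably overexpressing human ADRB2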
Summary of the method: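 CHO cells stably over-expressing ADRB2 were plated overnight at 37C, then dosed with compounds plus a stimulation mix containing 100uM IBMX and 25uM Ro-20-1724 for 0.5hr at room temperature. cAMP was measured by HTRF competition, 1hr.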

Chain of D(2) dopamine receptor (Homo sapiens) (P14416 whole entry, looked up): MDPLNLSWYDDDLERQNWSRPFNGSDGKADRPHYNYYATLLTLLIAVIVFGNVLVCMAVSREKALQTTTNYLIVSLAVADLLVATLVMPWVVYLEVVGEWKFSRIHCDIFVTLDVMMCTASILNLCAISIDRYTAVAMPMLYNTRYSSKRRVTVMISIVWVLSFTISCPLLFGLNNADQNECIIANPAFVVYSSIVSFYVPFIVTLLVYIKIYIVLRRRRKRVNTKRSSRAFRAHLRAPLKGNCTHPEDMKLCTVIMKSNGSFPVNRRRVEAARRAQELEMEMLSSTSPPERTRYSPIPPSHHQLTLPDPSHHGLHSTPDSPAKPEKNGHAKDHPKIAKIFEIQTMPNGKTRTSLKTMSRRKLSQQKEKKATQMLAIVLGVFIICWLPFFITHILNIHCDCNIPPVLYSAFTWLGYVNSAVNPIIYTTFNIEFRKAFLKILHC
Chain of 5-hydroxytryptamine receptor 2A (Homo sapiens) (P28223 whole entry, looked up): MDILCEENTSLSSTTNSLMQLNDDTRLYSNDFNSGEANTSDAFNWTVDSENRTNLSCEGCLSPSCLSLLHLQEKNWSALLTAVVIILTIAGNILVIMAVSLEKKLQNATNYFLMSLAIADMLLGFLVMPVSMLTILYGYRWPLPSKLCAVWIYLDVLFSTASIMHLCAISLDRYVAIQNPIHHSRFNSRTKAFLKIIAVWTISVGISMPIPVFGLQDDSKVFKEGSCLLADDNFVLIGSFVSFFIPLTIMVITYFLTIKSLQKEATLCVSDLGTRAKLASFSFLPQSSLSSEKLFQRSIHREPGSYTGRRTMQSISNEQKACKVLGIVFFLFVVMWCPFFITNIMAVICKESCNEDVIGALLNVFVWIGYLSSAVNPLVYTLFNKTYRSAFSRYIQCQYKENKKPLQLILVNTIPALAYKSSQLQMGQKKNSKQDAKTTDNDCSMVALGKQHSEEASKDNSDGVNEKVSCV
Chain of KiSS-1 receptor (Homo sapiens) (Q969F8 whole entry, looked up): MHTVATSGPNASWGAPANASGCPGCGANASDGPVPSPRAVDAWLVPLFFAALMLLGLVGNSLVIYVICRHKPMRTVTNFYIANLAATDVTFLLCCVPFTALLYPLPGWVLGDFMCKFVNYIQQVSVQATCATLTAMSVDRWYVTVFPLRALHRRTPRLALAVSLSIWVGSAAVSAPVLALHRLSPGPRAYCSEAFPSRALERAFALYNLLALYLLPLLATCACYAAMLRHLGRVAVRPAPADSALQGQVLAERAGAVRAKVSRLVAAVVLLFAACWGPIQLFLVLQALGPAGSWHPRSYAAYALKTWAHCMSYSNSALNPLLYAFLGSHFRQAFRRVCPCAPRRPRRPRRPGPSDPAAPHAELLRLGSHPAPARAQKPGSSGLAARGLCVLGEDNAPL
Chain of Muscarinic acetylcholine receptor M1 (Homo sapiens) (P11229 whole entry, looked up): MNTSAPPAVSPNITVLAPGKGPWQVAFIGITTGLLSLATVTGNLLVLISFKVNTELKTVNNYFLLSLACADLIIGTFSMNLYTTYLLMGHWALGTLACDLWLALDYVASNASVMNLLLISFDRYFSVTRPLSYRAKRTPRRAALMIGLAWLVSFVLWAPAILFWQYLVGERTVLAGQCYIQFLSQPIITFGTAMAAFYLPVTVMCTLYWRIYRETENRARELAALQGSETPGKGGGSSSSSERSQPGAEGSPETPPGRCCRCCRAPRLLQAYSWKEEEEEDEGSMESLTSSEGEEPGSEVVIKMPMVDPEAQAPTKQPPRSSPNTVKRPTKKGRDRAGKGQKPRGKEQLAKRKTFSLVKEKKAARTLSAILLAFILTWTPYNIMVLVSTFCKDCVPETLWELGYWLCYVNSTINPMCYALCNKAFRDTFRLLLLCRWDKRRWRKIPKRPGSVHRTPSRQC
Chain of Beta-2 adrenergic receptor (Homo sapiens) (P07550 whole entry, looked up): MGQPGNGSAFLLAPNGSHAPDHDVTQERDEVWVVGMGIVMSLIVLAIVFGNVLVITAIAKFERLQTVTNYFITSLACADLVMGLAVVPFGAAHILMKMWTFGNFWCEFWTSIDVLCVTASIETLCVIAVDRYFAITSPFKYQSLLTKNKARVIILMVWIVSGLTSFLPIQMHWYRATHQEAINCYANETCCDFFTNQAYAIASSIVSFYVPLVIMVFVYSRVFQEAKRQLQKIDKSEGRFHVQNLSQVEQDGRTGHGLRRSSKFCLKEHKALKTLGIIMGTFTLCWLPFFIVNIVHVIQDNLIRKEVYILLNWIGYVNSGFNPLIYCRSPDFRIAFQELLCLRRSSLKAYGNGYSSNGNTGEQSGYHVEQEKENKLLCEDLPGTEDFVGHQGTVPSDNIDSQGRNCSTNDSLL
Chain of Gonadotropin-releasing hormone receptor (Homo sapiens) (P30968 whole entry, looked up): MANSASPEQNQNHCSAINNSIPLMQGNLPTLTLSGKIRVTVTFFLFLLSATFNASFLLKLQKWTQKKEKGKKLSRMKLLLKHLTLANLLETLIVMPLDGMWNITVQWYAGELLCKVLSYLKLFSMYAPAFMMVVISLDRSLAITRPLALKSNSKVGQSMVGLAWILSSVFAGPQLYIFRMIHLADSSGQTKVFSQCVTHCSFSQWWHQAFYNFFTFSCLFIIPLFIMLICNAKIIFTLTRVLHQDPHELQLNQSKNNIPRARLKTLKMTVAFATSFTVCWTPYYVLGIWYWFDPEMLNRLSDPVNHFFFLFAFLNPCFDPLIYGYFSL

SMILES	Potency [1]	Potency [2]	Potency [3]	Potency [4]	Potency [5]	Potency [6]	Potency [7]	Potency [8]	Potency [9]	Potency [10]	Potency [11]	Potency [12]	Potency [13]	Potency [14]	Potency [15]	Potency [16]	Potency [17]	Potency [18]	Potency [19]	Potency [20]
CC/C(=C(\c1ccccc1)c1ccc(OCCN(C)C)cc1)c1ccccc1	24.3 µM (active) [middle of 5 runs]	inactive	inactive	inactive	inactive	inactive	inactive	1.83 µM (active) and 28.8 µM (active) and inactive	inactive and 51.3 µM (active)	inactive	inactive	inactive	38.9 µM (active) and 61.1 µM (active)							
O=NO	inactive	inactive	inactive				inactive		inactive	inactive	inactive	inactive	inactive	inactive	inactive	inactive	inactive	inactive		
CCOc1ccc(NC(C)=O)cc1	inactive	inactive	inactive			inactive	inactive	inactive		inactive	inactive	inactive	inactive					inactive	inactive	inactive
C=C(C)C(=O)OCC(C)O (centres undefined)	inactive	inactive	inactive	inactive			inactive	inactive	inactive	inactive	inactive		inactive	inactive	inactive	inactive	inactive	inactive		inactive
CC(=O)Oc1ccccc1C(=O)O	inactive	inactive	inactive	inactive	inactive	inactive	inactive	inactive	inactive	inactive	inactive	inactive	inactive					inactive	inactive	inactive
CCCOCC(C)O (centres undefined)	inactive	inactive	inactive	inactive			inactive	inactive	inactive	inactive	inactive	inactive	inactive	inactive	inactive	inactive	inactive	inactive		inactive
CC(O)C(=O)O (centres undefined)	inactive	inactive	inactive	inactive		inactive	inactive		inactive	inactive	inactive	inactive	inactive					inactive	inactive	inactive
O=c1c(O)c(-c2ccc(O)c(O)c2)oc2cc(O)cc(O)c12	inactive	inactive	inactive	inactive	inactive		inactive	inactive	inactive		inactive	inactive	inactive		inactive	inactive	inactive	inactive	inactive	inactive
O=C1CCC(N2C(=O)c3ccccc3C2=O)C(=O)N1 (centres undefined)	inactive	inactive	inactive	inactive		inactive	inactive	inactive	inactive	inactive	inactive	inactive	inactive					inactive	inactive	
